Reference: PubChem BioAssay (EPA / NIEHS)
Records with an inconclusive call do not appear. Calls of active or inactive are those of the source. The calls were made as follows: active = hit-call score of the fitted dose curve at least 0.9, where 1 is the maximum; inconclusive = response in the unintended direction; inactive = score below 0.9.

Test: ACEA_ER_AUC_viability: ACEA Biosciences xCELLigence Real-Time Cell Analysis on Estrogen Receptor Agonism for Viability (AID 2283782);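 also: continuous compound exposure with impedance area under curve over 80 h; hit means loss of impedance signal meaning reduced cell growth or viability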
Method in brief: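 T-47D; phenol red-free RPMI1640 + 10% CS-FBS; 8 conc., 1:4 serial, max 100 uM final, ≤0.5% DMSO; n = 2; continuous exposure; impedance monitored to 80 h post-dose; AUC vs DMSO.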

Structure (SMILES) | outcome | AC50
CC1CCC(C(C)(C)O)CC1 (centres undefined) | inactive | –
CC(C)CCCCCCCOC(=O)c1ccc(C(=O)OCCCCCCCC(C)C)c(C(=O)OCCCCCCCC(C)C)c1 | inactive | –
Cc1cccc(C)c1[N+](=O)[O-] | inactive | –
Nc1cc(N)cc(C(=O)O)c1 | inactive | –
CCCCCCCCCCCCN | – | 66.3 µM (active)
C=CC(C)(CCC=C(C)C)OC=O (centres undefined) | inactive | –
CC(=O)OCCOC(C)=O | inactive | –
C=C(C)C(=O)O[C@H]1C[C@@H]2CC[C@@]1(C)C2(C)C | inactive | –
C=COCCOCCOCCOC=C | inactive | –
CCO[Si](CCCS)(OCC)OCC | inactive | –
CCn1c2ccccc2c2cc(N)ccc21 | inactive | –
CCCCCCCCCCCCCCCCCC(=O)OCC(CC)CCCC (centres undefined) | inactive | –
Nc1ccc(S(N)(=O)=O)cc1 | inactive | –
CCCCCCCCCCCCCC(=O)O | inactive | –
COc1ccc(NC(=O)CC(C)=O)cc1 | inactive | –
Cc1ccc(C=O)s1 | – | 50 µM (active)
CC1=CCC2C(C1)C2(C)C (centres undefined) | inactive | –

Structure (SMILES) | outcome | AC50
CCCCC(CC)COCCC#N (centres undefined) | inactive | –
C=CC(=O)OCCOCCOCC | – | 81.2 µM (active)
CC1=CCC(O)(C(C)C)CC1 (centres undefined) | inactive | –
Fc1c(F)c(F)c(Br)c(F)c1F | inactive | –
O=c1oc(=O)c2cc3c(=O)oc(=O)c3cc12 | inactive | –
CCCCO | – | 35.2 µM (active)
O=C[C@H](O)[C@H](O)[C@H](O)CO | – | 23.6 µM (active)
COc1cccc(OC)c1 | inactive | –
CCC(C)(O)CCC=C(C)C (centres undefined) | – | 79.1 µM (active)
CCCCCCCCCC=O | inactive | –
CC(C)(C)C(=O)c1ccccc1 | inactive | –
CC(=O)Nc1ccccc1O | inactive | –
N#Cc1ccccc1 | inactive | –
CC1CC(OC(=O)c2ccccc2O)CC(C)(C)C1 (centres undefined) | – | 78.4 µM (active)
CN(C)CCOCCN(C)C | inactive | –
CC(C)=CCCC(C)CC=O (centres undefined) | inactive | –
NCCCCCCN | inactive | –
